Records with an inconclusive call do not appear. Calls come from the whole dose curve; as a rule, active = well fitted curve in either direction with a large enough effect (not every such curve was filed as active); inconclusive = small, poorly fitted or top-dose-only effect, or another doubt; inactive = flat fitted curve, though single readings scatter.
Test: Stat Signaling Pathway (AID 446);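 note: ME-180 cervical cancer cells given 40 pM IL-6 alongside compound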
Details: ME-180 SIE beta-lactamase reporter, IL-6 stimulated, 5 h; at 7.69 µM (top of the series) unless noted
Protocol: NCGC Assay Overview: The IL-6/STAT signaling pathway was assayed in ME-180 cervical carcinoma cells by a beta-lactamase reporter gene controlled by a STAT Inducible Element (SIE). This reporter is induced by IL-6 at 40 pM AC50 and inhibited by the pan JAK inhibitor, 2-(1,1-Dimethylethyl)-9-fluoro-3,6-dihydro-7H-benz[h]-imidaz[4,5-f]isoquinolin-7-one, at approximately 10 nM AC50. Plated cells were incubated overnight and on the following day, stimulated with 40 pM IL-6 for 5 hrs. The assay was screened at the AC50 of IL-6 activation to identify both inhibitors and activators of IL-6/STAT signaling.
NCGC Assay Protocol Summary: Cells were trypsinized, washed in assay medium (AM, OPTI MEM with 0.5% fetal bovine serum, 0.1 mM nonessential amino acids, 1 mM sodium pyruvate, 10mM HEPES pH 7.3, 100U/ml penicillin, and 100 ug/ml streptomycin) and suspended at 6 x 10e5/ml in AM. Approximately […] cells in 5 uL/well was dispensed into 1536 well plates and the cells were incubated overnight at 37 C. 23 nL of compound were delivered by a pin tool and 1 uL of IL-6 (40 pM final concentration in AM) was added. After centrifugation at 1000 rpm for less than a minute, plates were incubated at 37C for 5 hrs. One uL of detector mix (LiveBLAzerTM, Invitrogen) was added, the plates incubated at room temperature for 2.5 hrs, and fluorescence intensity at 460 and 530 nm emission was measured at 405 nm excitation by an Envision (Perkin Elmer) or Safire II (Tecan). Data were normalized by GeneData to the controls for AC90 stimulation (300 pM IL-6) and to AC90 inhibition (125 nM Jak inhibitor, 40 pM IL-6 in AM).
% is set by controls: 0 for no effect and ±100 for the full control effect.

activity, negative = inhibition, inactive:
CC[C@@H](Nc1ncnc2nc[nH]c12)C(=O)O 0.774%, Nc1ccccc1CCCC(=O)O 4.31%, N[C@@H]1[C@@H]2[C@@H]3C[C@H]4N(CC[C@@]14C(=O)C(=O)O)CC3=CCO[C@@H]2CC(=O)O 6.97%, N=C(CC(=O)Nc1ccccn1)c1ccccc1 5.02%, Cn1c(=S)c2[nH]c(SCCN3CCCC3)nc2n(C)c1=O -0.274%, O[C@]1(c2ccccc2)c2ccccc2NC2=NCCN21 4.27%, NN(CC(=O)O)CC(=O)O -0.699%, COc1ccc(-c2csc3c2[N+]2=CCC=C2C3=O)cc1 -14.9%, O=C1CSC(=S)N1/N=C\c1ccc(Cl)c([N+](=O)[O-])c1 1.79%, CN(C)S(=O)(=O)c1nc(Cl)c2[nH]cnc2n1 -1.44%, O=C(O)C(Sc1ccc(Cl)cc1)Sc1ccc(Cl)cc1 -29.3%, Cc1cccc(C)c1OC[C@@H](N)C(C)C 4.92% [at 38 µM], CC(C)c1cc(CN(C)C)c(O)c(C(C)(C)C)c1 -8.11%, NCCSc1nc(-c2ccccc2)c(-c2ccccc2)o1 -3.16%, N=C(N)SCc1ccc(Cl)cc1Cl (tested in a mixture with another compound) -9.66%, N=C(N)SCCON1C(=O)c2ccccc2C1=O -5.8%, CN1CCN(CCCNN)CC1 1.99%, CNC[C@@H](SC)c1ccc(O)c(O)c1 21%, CNS(=O)(=O)c1ccccc1C(=N)c1ccccc1 0.878%, c1ccc2c[n+](CCCC[n+]3ccc4ccccc4c3)ccc2c1 -5.69%, Cc1cc(C2(c3cc(C)c(O)c(C(=O)O)c3)OS(=O)(=O)c3ccccc32)cc(C(=O)O)c1O 2.58%, CN(C)Cc1cc(C(F)(F)F)ccc1C(O)(c1ccccc1)c1ccccc1 9.65%, O=C(O)C/C=C\CC(=O)O 1.96%, S=C(Nc1ccc2c(c1)Cc1ccccc1-2)Nc1ccc2c(c1)Cc1ccccc1-2 3.09%, CC(C)(CN)CN 0.176%, Cn1c(=O)c2[nH]c(CCCCc3nc4ccccc4[nH]3)nc2n(C)c1=O 5.57%, COc1ccc(Oc2ncc3nc(C)c(=O)n(Cc4ccc(F)cc4)c3n2)cc1 -12.2%, N#C/C(=C(\O)C(=O)O)c1ccc(-c2cccc3ccccc23)cc1 3.75%, Cc1nnc(S(=O)(=O)c2ccc(N=Nc3c(N)nc(N)nc3N)cc2)s1 -3.59%, Clc1ccc2c(c1)N(CCCN1CCCC13CCCCC3)c1ccccc1S2 11.1%, CCN(CC)CCN1c2ccccc2Sc2ccc3ccccc3c21 4.26%, CS(=O)(=O)Nc1cccc(-c2nc(NCc3cccnc3)c3ccccc3n2)c1 -19.5%, CN(C)C(=O)/N=N\C(=O)N(C)C 5.55% [at 38 µM], CC(C)=C[C@H]1[C@@H](C(=O)Oc2ccccc2C(C)C)C1(C)C 6.13%, Cc1[nH]n(-c2ccc(S(=O)(=O)O)cc2)c(=O)c1N=Nc1ccccc1 -16.2%, O=C(O)CCCN1CCCCC1 9.26%, CC(C)=C[C@H]1[C@@H](COC(=O)c2ccccc2Cl)C1(C)C -1.06%, C[C@@H](CSC(=N)N)C(N)=O 9.57%

Same assay, conditions: ME-180 SIE beta-lactamase reporter, IL-6 stimulated, 5 h; at 17.2 µM (top of the series)

activity, negative = inhibition, inactive:
CC(=O)N1CCN(c2ccc(OC[C@@H]3CO[C@@](Cn4ccnc4)(c4ccc(Cl)cc4Cl)O3)cc2)CC1 -12.7%

Same assay, conditions: ME-180 (cervical carcinoma) SIE beta-lactamase reporter, IL-6 stimulated, 5 h; at 38 µM (top of the series)

activity, negative = inhibition, inactive:
CC(=O)N1CCN(c2ccc(OC[C@@H]3CO[C@@](Cn4ccnc4)(c4ccc(Cl)cc4Cl)O3)cc2)CC1 -11.9%

From PubChem BioAssay (NCATS)
